# Data published in PubChem BioAssay (NCI).
# This is part of a sample that, as a whole, favours compounds with a hit. Of some 83,000 tested, about 20% had one in any assay.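 Growth was measured after 48 h exposure to one concentration of compound in 96-well plates. Values under 10 count as active.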 A number with no mark means an inactive call. Activity calls are given as the source filed them.
# System: LOX IMVI melanoma
# Assay: NCI-60 one-dose screen, 48 h (100 = growth as untreated, 0 = no growth, -100 = all killed)
# Details: 10 µM unless noted
row,Compound,growth
1,OC(c1ccccc1)(c1ccccc1)c1ccccc1-c1ccccc1,87.2%
2,Clc1ccc(-c2nc(-c3c[nH]c4ncccc34)cs2)cc1,62.6% [100 µM]
3,CC(=O)c1cc(-c2ccccc2N)n(-c2ccc3c(c2)OCO3)c1C,35.1%
4,CC1O[C@@H]2C[C@@](O)([C@H]1O)n1c3ccccc3c3c4c(c5c6ccccc6n2c5c31)C(=O)NC4=O (stereo partly drawn),7.1% (active)
5,COC(=O)/C(CCC=C(C)C)=C1\[C@@H](OC(C)=O)C[C@@]2(C)[C@H]1CC(=O)[C@H]1[C@@]3(C)CCC(N4CCCC4)[C@@H](C)[C@@H]3CC[C@@]12C (stereo partly drawn),101%
6,CN(C)c1ccc(/C=C2/C=C(c3ccccc3)OC2=O)cc1,98.8%
7,COc1cc(-c2nc3occn3c2-c2ccnc(NCCCNS(=O)(=O)c3ccccc3)n2)ccc1F,31.5%
8,O=C(Nc1ccccc1)c1sc(-c2ccccc2)cc1O,109%
9,CCOC(=O)c1c2c(n3c1NCC3)-c1ccccc1C2=O,97.9%
10,C/C(=N\Nc1nc(C)cs1)c1cc2ccccc2o1,85.8%
11,CCOC(=O)C1=C(c2ccccc2)N=c2s/c(=C/c3ccc(Br)cc3)c(=O)n2C1c1ccc(O)cc1 (stereo not drawn),91.7%
12,COc1ccc(C2CC(c3ccc(Nc4nc(Nc5ccc(F)cc5)nc(Nc5ccc(F)cc5)n4)cc3)=NN2C(C)=O)cc1 (stereo not drawn),103%
13,c1ccc2cc(Cn3c[n+](Cc4ccc5ccccc5c4)c4ccccc43)ccc2c1,-93.9% (active)
